Pf growth 48h – inhibits P. falciparum growth in the first generation, 48 h; Potency, µM (highest dose often 28.7 µM), hits mostly inhibitors; 5.9% of 310,000 active; AID 504832; P. falciparum luciferase growth in erythrocytes, 48 h
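Read-out is firefly luciferase luminescence from an integrated reporter in P. falciparum, so falling signal marks reduced parasite growth. Infected erythrocytes were at 2% hematocrit and 0.1% parasitemia (final) in Albumax-supplemented RPMI 1640.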
HCV inh – inhibitors of hepatitis C virus infection. Huh7.5.1 HCVcc-Cre infection, luciferase reporter, 44 h. Potency, µM (titrated, usually from 41.8 µM), usual class: inhibitors. 3.4% of 340,000 active
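HCVcc-Cre virus at an moi near 0.5 was added right after compound to cells cultured 4 h from seeding (1,000 cells/well). Luciferase activity was determined 44 h later, 15 min after substrate addition at RT.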
AMA1-RON2 inh – AMA1-RON2 (P. falciparum) interaction inhibition | AlphaScreen AMA1-biotinylated RON2 peptide binding | Potency, µM (highest dose often 58.2 µM), hits mostly inhibitors | 0.2% of 360,000 active | AID 720542; note: nearly all actives have a fitted effect of over 45% in size
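AMA1 (3D7) with his tag at 25 nM final met compounds first, then biotinylated RON2 peptide at 25 nM; detection used donor plus acceptor beads, 10 µg/mL apiece, read by AlphaScreen after 30 min at room temperature.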
Pf growth 96h – inhibits malaria parasite growth, 96 h; AID 504834; P. falciparum luciferase reporter growth, 96 h; 6.9% of 320,000 active; Potency, µM (top dose mostly 28.7 µM), most hits filed as inhibitors
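Two-generation exposure (96 h) targets delayed-death phenotype. Reporter parasites carrying integrated firefly luciferase, in red cells at 2% hematocrit and 0.05% parasitemia final, kept at 37 C, 5% CO2; luminescence loss indicates inhibition.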
Numbers stand for hits; . = inactive; ? = inconclusive; / = not tested or not shown; [ ] = another dose, or the depositor's remark. Hits are enriched below; roughly 11% of the tested compounds scored in any of these assays. Calls come from the whole dose curve; as a rule, active = well fitted curve in the direction sought with a large enough effect; inconclusive = small, poorly fitted or top-dose-only effect, or another doubt; inactive = no such curve, though single readings can be large; an effect the other way counts as inactive or inconclusive.

SMILES | Pf growth 48h | HCV inh | AMA1-RON2 inh | Pf growth 96h
O=C(Cc1ccc([N+](=O)[O-])cc1)Nc1ccc(Br)cn1 | . | . | . | ?
NC(c1csc(Nc2cc(NCCCO)ncn2)n1)c1ccccc1Cl (stereo unspecified) | / | / | . | /
COC(=O)c1ccc(S(=O)(=O)c2ccc(Cl)cc2)c(N)c1 | . | . | . | .
Cc1cc(C)c(S(=O)(=O)N2CCN(c3ccc([N+](=O)[O-])c(NCC4CCCO4)c3)CC2)c(C)c1 (stereo unspecified) | . | ? | ? | ?
CCOc1ccc(C(=O)NC(=S)NCc2cccnc2)cc1[N+](=O)[O-] | . | ? | . | .
COc1cccc(CN2CCNC(=O)C2CC(=O)NCC(C)(C)N2CCOCC2)c1OC (stereo unspecified) | . | . | . | 10µM
COc1cc(S(=O)(=O)NCC(c2ccco2)N2CCCCC2)ccc1NC(C)=O (stereo unspecified) | ? | . | . | .
CCCC[C@]12Cc3cc(C#N)ccc3C(O1)c1c(c3cc(F)ccc3oc1=O)O2 | .[5.75 µM] | / | / | 1.35µM
COCCn1c(SCC(=O)Nc2ccccc2F)nc2c([nH]c3ccccc32)c1=O | . | . | . | ?
Cc1cc(N2CCOCC2)nc(-c2ccccc2O)n1 | . | ? | . | 2.33µM
CCN(CC)S(=O)(=O)c1cccc(NC(=O)COC(=O)c2[nH]c(C)c(C(C)=O)c2C)c1 | / | / | . | /
Cc1cc(OCC(=O)Nc2ncn[nH]2)ccc1Cl | . | . | . | 1.85µM
CC(C)C(NS(=O)(=O)c1cccs1)C(=O)N1CCC(C(N)=O)CC1 (stereo unspecified) | . | . | . | .
COc1ccc(Cc2nc3ccc(C(=O)NCCCSC)cc3o2)cc1OC | . | . | . | 2.9µM
COc1c(Cl)cc(Cl)cc1C(=O)Nc1ccc(NC(=O)c2cccs2)cc1 | 9.3µM | ? | . | 13µM
CCOC(=O)Cc1ccc(Nc2nc(NCCOC)nc3ccsc23)cc1 | / | / | . | /
CSc1ccc2c(c1)N(CCC1CCCCN1C)c1ccccc1S2 (stereo unspecified) | 9.28µM | ? | ? | ?
COc1ccc([N+](=O)[O-])cc1NC(=O)Nc1cccc(Cl)c1 | 9.3µM | ? | . | .
O=c1c2c3c(sc2n2cnnc2n1Cc1ccccc1)CN(Cc1ccccc1)CC3 | 10µM | 7.9µM | ? | ?
COc1ccc(-c2nc3ccc(C)cn3c2NCc2ccccc2)cc1SC1CCCCC1 | 10.4µM | ? | . | 6.57µM
Cc1cccc(NC(=S)NC2CC3CCCC(C2)N3Cc2cccs2)c1 (stereo unspecified) | ? | ? | . | 10µM
O=C(CNC1CCCCCC1)Nc1ccc(N2CCCC2)cc1 | . | / | / | .
CN(C)CCC=C1c2ccccc2C=Cc2ccccc21 | 12µM | 32µM | . | ?
Cc1ccccc1-n1cnc2c(sc3nc(N4CCOCC4)c4c(c32)CCCC4)c1=O | 10µM | 18µM | ? | ?
O=C(Nc1ccc(NC(=O)c2cccs2)c(Cl)c1)c1cccs1 | . | 11µM | . | ?
SMILES | Pf growth 48h | HCV inh | AMA1-RON2 inh | Pf growth 96h
Cc1ccc(S(=O)(=O)N(CC(=O)N2CCc3ccccc3C2)c2ccc(Cl)c(Cl)c2)cc1 | 10µM | . | . | ?
Nc1ccc(-c2nc3ccc(N)cc3[nH]2)cc1 | . | . | ? | ?
CCCNC(=O)C(Cc1ccc(OC)cc1)NC(=O)c1ccc(Cl)cc1 (stereo unspecified) | . | . | . | .
COC(=O)c1cncc(C)c1 | . | . | . | .
Cc1ccc(C2=CC(=O)C[C@H](c3ccc(Cl)cc3)C2)cc1 | . | . | . | .
CCOC(=O)c1c(NC(=O)COC)sc(C)c1C | . | ? | . | ?
O=C(NC(=S)Nc1nc(-c2cccc([N+](=O)[O-])c2)cs1)c1cc(Cl)ccc1Cl | ? | ? | . | .
NC(=O)C1CCN(c2ncnc3c2c(-c2ccccc2)cn3-c2ccccc2)CC1 | / | . | . | 10µM
CCS(=O)(=O)N1CCN(c2ccc([N+](=O)[O-])c(NC(C)c3ccccc3)c2)CC1 (stereo unspecified) | ? | ? | . | ?
Cc1cccc(N2CCN(C(=O)C3CCC(CNS(=O)(=O)c4cccs4)CC3)CC2)c1C (stereo unspecified) | 5.2µM | 7.9µM | . | .
Cc1onc(-c2ccccc2)c1C(=O)N/N=C/c1cc(Br)c(Br)o1 | ? | . | . | 13.1µM
COCCn1c(SCC(=O)Nc2ccc(C(N)=O)cc2)nc2c([nH]c3ccccc32)c1=O | . | . | . | .
O=[N+]([O-])c1ccc(Cl)c([N+](=O)[O-])c1 | 10.4µM | ? | ? | ?
COc1ccc(C(CCNC(C)c2ccccc2)C(C)C)cc1 (stereo unspecified) | 9.3µM | ? | . | 9.3µM
Cc1ccc(C)c(N(CC(=O)NC2CCCCC2)C(=O)c2snc(C(N)=O)c2N)c1 | ? | ? | . | .
Cc1ccc(-n2c3c(c(=O)[nH]c2=O)C(NS(=O)(=O)c2ccc(Cl)cc2)(C(F)(F)F)C(=O)N3)cc1 (stereo unspecified) | ? | . | . | 13.1µM
COc1ccc(S(=O)(=O)N2CCN(C(=O)C3CC3)CC2)cc1Br | ? | . | . | ?
Cc1ccc(-c2cc3cccc[n+]3cc2-c2ccc(C)cc2)cc1 | 0.41µM | ? | . | ?
Cc1cc(C)c2c(n1)nn1c(N3CCN(c4ccccn4)CC3)cc(C)nc21 | . | . | / | 3.3µM
CCCCNc1c(-c2ccc(OC)c(SC3CCCCC3)c2)nc2ccc(C)cn12 | / | ? | . | /
CCc1cc(C(=O)OC)c(NC(=O)CCCC(=O)O)s1 | . | . | . | .
Cc1cccc(NC(=O)CSc2nnc([C@@H](N)Cc3c[nH]c4ccccc34)o2)c1C | ? | . | . | 1.7µM
Clc1ccccc1Cc1noc(CN2CCN3CCCC3C2)n1 (stereo unspecified) | ? | . | . | 2.9µM
COC(=O)c1c(N2C(=O)Nc3ccccc3N2O)sc(C)c1C | . | . | . | 5.2µM
CCOC(=O)c1c(/C=N/Nc2ccccc2)c2sc(C)cc2n1C | 9.3µM | / | / | ?
CCCCCCSc1ccc(-c2nc3ccc(C)cn3c2NCc2ccccc2)cc1 | ? | . | . | ?
COc1ccc(-c2csc(NCCc3nc4cc(Cl)c(N5CCCCC5)cc4n3CCOCCO)n2)cc1 | / | . | . | /
COc1ccc(CN=Cc2[nH]c3ccc(Br)c(Cl)c3c2O)cc1 | 3.7µM | . | . | ?
O=C(CC1Sc2ccccc2NC1=O)NNc1cc(Cl)ccc1Cl (stereo unspecified) | / | . | . | /
